Screen size: about 5,500 compounds; about 2,000 (36%) were called active. Another 18% or so got no clear call; they are omitted. Rule as the data show it: active = normalized growth mostly below about 0.91 (no sharp cut-off); inconclusive = no clear call, values can overlap the other calls; inactive = mostly above about 0.92. The list shows a part of the results.
Test: chemical genetic growth profiling, strain panel (AID 1159580);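 also: tested at 20 µM; growth read once vehicle control cultures reached saturation at 30 °C; 1 = growth at the plate median or of vehicle wells; lower values mean less growth of the strain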
Details: growth OD

Measured: normalized growth

CC1(C)S[C@@H]2[C@H](NC(=O)Cc3ccccc3)C(=O)N2[C@H]1C(=O)O
inactive: S. cerevisiae deletion strains, locus YJR066W, strain TOR1, active compounds read low 0.941 | S. cerevisiae deletion strains, locus YKL009W, strain mrt4, active compounds read low 1 | S. cerevisiae deletion strains, locus YKL068W, active compounds read low 1 | S. cerevisiae deletion strains, locus YKL085W, strain MDH1 (second series), active compounds read low 1 | S. cerevisiae deletion strains, locus YKL085W, strain MDH1, active compounds read low 1 | S. cerevisiae deletion strains, locus YKL160W, strain elf1, active compounds read low 1.01 | S. cerevisiae deletion strains, locus YKL190W, strain CNB1, active compounds read low 1.01 | S. cerevisiae deletion strains, locus YKR001C, strain vps1, active compounds read low 1.01 | S. cerevisiae deletion strains, locus YKR026C, strain gcn3, active compounds read low 1.03 | S. cerevisiae deletion strains, locus YKR091W, strain srl3, active compounds read low 1.01 | S. cerevisiae deletion strains, locus YLL001W, strain dnm1, active compounds read low 1.03 | S. cerevisiae deletion strains, locus YLL026W, active compounds read low 1.02 | S. cerevisiae deletion strains, locus YLL041C, strain sdh2, active compounds read low 1.01 | S. cerevisiae deletion strains, locus YLR027C, strain aat2, active compounds read low 1.03 | S. cerevisiae deletion strains, locus YLR039C, strain RIC1, active compounds read low 1.04 | S. cerevisiae deletion strains, locus YLR058C, strain SHM2, active compounds read low 1 | S. cerevisiae deletion strains, locus YLR102C, strain apc9, active compounds read low 1.02 | S. cerevisiae deletion strains, locus YLR113W, strain HOG1, active compounds read low 0.986 | S. cerevisiae deletion strains, locus YLR221C, strain rsa3, active compounds read low 1.03 | S. cerevisiae deletion strains, locus YLR258W, strain gsy2, active compounds read low 1.03 | S. cerevisiae deletion strains, locus YLR262C, strain YPT6 (second series), active compounds read low 1 | S. cerevisiae deletion strains, locus YLR262C, strain YPT6, active compounds read low 1.02 | S. cerevisiae deletion strains, locus YLR268W, strain sec22, active compounds read low 1.02 | S. cerevisiae deletion strains, locus YLR320W, strain mms22, active compounds read low 1.04 | S. cerevisiae deletion strains, locus YLR330W, strain CHS5, active compounds read low 1 | S. cerevisiae deletion strains, locus YLR342W, strain FKS1 (second series), active compounds read low 1.01 | S. cerevisiae deletion strains, locus YLR342W, strain FKS1, active compounds read low 1.03 | S. cerevisiae deletion strains, locus YLR357W, strain rsc2, active compounds read low 1.03 | S. cerevisiae deletion strains, locus YLR370C, strain arc18, active compounds read low 1.03 | S. cerevisiae deletion strains, locus YLR371W, strain rom2, active compounds read low 1.02 | S. cerevisiae deletion strains, locus YLR384C, strain iki3, active compounds read low 1.03 | S. cerevisiae deletion strains, locus YLR418C, strain cdc73, active compounds read low 1.03 | S. cerevisiae deletion strains, locus YML016C, strain PPZ1, active compounds read low 1.01 | S. cerevisiae deletion strains, locus YML032C, strain rad52, active compounds read low 1.02 | S. cerevisiae deletion strains, locus YML120C, strain ndi1, active compounds read low 1.04 | S. cerevisiae deletion strains, locus YML124C, strain tub3, active compounds read low 1.02 | S. cerevisiae deletion strains, locus YMR058W, strain fet3, active compounds read low 1.01 | S. cerevisiae deletion strains, locus YMR078C, strain ctf18, active compounds read low 1.03 | S. cerevisiae deletion strains, locus YMR125W, strain sto1, active compounds read low 1.06 | S. cerevisiae deletion strains, locus YMR129W, active compounds read low 1.03 | S. cerevisiae deletion strains, locus YMR205C, strain PFK2, active compounds read low 1.03 | S. cerevisiae deletion strains, locus YMR223W, strain ubp8, active compounds read low 1.02 | S. cerevisiae deletion strains, locus YMR231W, strain pep5, active compounds read low 1.03 | S. cerevisiae deletion strains, locus YMR263W, strain SAP30, active compounds read low 1 | S. cerevisiae deletion strains, locus YMR307W, strain GAS1, active compounds read low 1.01 | S. cerevisiae deletion strains, locus YNL067W, strain RPL9B, active compounds read low 1 | S. cerevisiae deletion strains, locus YNL071W, strain lat1, active compounds read low 1.02 | S. cerevisiae deletion strains, locus YNL128W, strain TEP1, active compounds read low 1.01 | S. cerevisiae deletion strains, locus YNL183C, strain NPR1, active compounds read low 0.944 | S. cerevisiae deletion strains, locus YNL209W, strain ssb2, active compounds read low 1.02 | S. cerevisiae deletion strains, locus YNL233W, strain BNI4, active compounds read low 0.999 | S. cerevisiae deletion strains, locus YNL248C, strain rpa49, active compounds read low 1.03 | S. cerevisiae deletion strains, locus YNL250W, strain rad50, active compounds read low 1.02 | S. cerevisiae deletion strains, locus YNL271C, strain bni1, active compounds read low 1.02 | S. cerevisiae deletion strains, locus YNL298W, strain CLA4, active compounds read low 1.01 | S. cerevisiae deletion strains, locus YNL307C, strain MCK1, active compounds read low 1.03 | S. cerevisiae deletion strains, locus YNL322C, strain KRE1 (second series), active compounds read low 1.04 | S. cerevisiae deletion strains, locus YNR049C, strain mso1, active compounds read low 1.01 | S. cerevisiae deletion strains, locus YNR052C, strain pop2, active compounds read low 1.02 | S. cerevisiae deletion strains, locus YOL006C, strain TOP1, active compounds read low 1.02 | S. cerevisiae deletion strains, locus YOL012C, strain htz1 1.12 | S. cerevisiae deletion strains, locus YOL147C, strain pex11, active compounds read low 1.02 | S. cerevisiae deletion strains, locus YOR001W, strain rrp6, active compounds read low 1.04 | S. cerevisiae deletion strains, locus YOR061W, strain CKA2, active compounds read low 1.01 | S. cerevisiae deletion strains, locus YOR069W, strain VPS5, active compounds read low 0.998 | S. cerevisiae deletion strains, locus YOR070C, strain gyp1, active compounds read low 1.03 | S. cerevisiae deletion strains, locus YOR080W, strain dia2, active compounds read low 1.02 | S. cerevisiae deletion strains, locus YOR083W, strain WHI5, active compounds read low 0.987 | S. cerevisiae deletion strains, locus YOR106W, strain vam3, active compounds read low 1.03 | S. cerevisiae deletion strains, locus YOR136W, strain idh2, active compounds read low 1.02 | S. cerevisiae deletion strains, locus YOR144C, strain elg1, active compounds read low 1.02 | S. cerevisiae deletion strains, locus YOR184W, strain ser1, active compounds read low 1.06 | S. cerevisiae deletion strains, locus YOR231W, strain MKK1, active compounds read low 0.994 | S. cerevisiae deletion strains, locus YOR265W, strain rbl2, active compounds read low 1.01 | S. cerevisiae deletion strains, locus YOR270C, strain vph1, active compounds read low 1.13 | S. cerevisiae deletion strains, locus YOR290C, strain snf2, active compounds read low 1.03 | S. cerevisiae deletion strains, locus YOR316C, strain cot1, active compounds read low 1.02 | S. cerevisiae deletion strains, locus YPL051W, strain arl3, active compounds read low 1.03 | S. cerevisiae deletion strains, locus YPL055C, strain LGE1, active compounds read low 1.01 | S. cerevisiae deletion strains, locus YPL078C, strain atp4, active compounds read low 1.03 | S. cerevisiae deletion strains, locus YPL106C, strain sse1, active compounds read low 1.02 | S. cerevisiae deletion strains, locus YPL240C, strain hsp82, active compounds read low 1.02 | S. cerevisiae deletion strains, locus YPL256C, strain CLN2, active compounds read low 0.966 | S. cerevisiae deletion strains, locus YPR119W, strain clb2, active compounds read low 1.03 | S. cerevisiae deletion strains, locus YPR141C, strain kar3, active compounds read low 1.01 | S. cerevisiae deletion strains, locus YPR163C, strain tif3, active compounds read low 1.03 | S. cerevisiae deletion strains, locus YPR167C, strain met16, active compounds read low 1.02 | S. cerevisiae deletion strains, strain wtn01, active compounds read low 1.01 | S. cerevisiae strains, strain wild type, active compounds read low 1
